Source: PubChem BioAssay
Hits are enriched below; roughly 7.7% of the tested compounds scored in any of these assays.
FMDV antiviral: High Throughput Screening for Foot and Mouth Disease Virus Antivirals; FMDV antiviral cell-based qHTS; Potency, µM (doses to about 57.9 µM), usual class: inhibitors; actives 1.2% (n = 410,000); AID 1159524, 2015; calls by dose curve; tested in HEK293T cells; further: read-out not given here; nearly all actives have a fitted effect of over 45% in size
RE007 growth inh: qHTS Assay for Inhibitors of the HIV-1 protein Vpr; Potency, µM (highest dose often 92.2 µM), most hits filed as inhibitors; actives 0.21% (n = 360,000); S. pombe RE007 Vpr strain, BacTiter-Glo ATP luminescence, 24 h; active means well fitted falling curve with a large enough effect; inconclusive means small, poorly fitted or top-dose-only effect; inactive means no such curve, though single readings can be large or run the other way; further: nearly all actives have a fitted effect of over 50% in size
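Fission yeast strain RE007, carrying one chromosomally integrated HIV-1 vpr copy, was seeded at OD 0.01 in PMG+AL medium with 23 nL pinned compound. After 24 h at 30 °C and 99% humidity, viability was read by BacTiter-Glo luminescence.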
Sm TGR block: qHTS Assay for the Inhibitors of Schistosoma Mansoni Peroxiredoxins; Schistosoma mansoni thioredoxin glutathione reductase (TGR), Q962Y6; purified TGR, DTNB reduction, TNB absorbance 405 nm; Potency, µM (doses to about 114 µM), most hits filed as inhibitors; actives 3% (n = 360,000); further: nearly all actives have a fitted effect of over 60% in size
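First, TGR (20 nM dispensed) and NADPH were mixed with compound. Second, a 15 min room-temperature incubation followed. Third, further NADPH and then DTNB were added to start the reaction. Finally, TNB absorbance was monitored kinetically.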
FBPA Giardia inh: qHTS Assay for Inhibitors of Fructose-1,6-bisphosphate Aldolase from Giardia Lamblia; AID 2451, 2010; A8B2U2; actives 0.71% (n = 290,000); Potency, µM (highest dose often 59.6 µM), actives largely listed as inhibitors; purified Giardia FBPA; further: nearly all actives have a fitted effect of over 55% in size
Target sequence (A8B2U2 whole entry, looked up): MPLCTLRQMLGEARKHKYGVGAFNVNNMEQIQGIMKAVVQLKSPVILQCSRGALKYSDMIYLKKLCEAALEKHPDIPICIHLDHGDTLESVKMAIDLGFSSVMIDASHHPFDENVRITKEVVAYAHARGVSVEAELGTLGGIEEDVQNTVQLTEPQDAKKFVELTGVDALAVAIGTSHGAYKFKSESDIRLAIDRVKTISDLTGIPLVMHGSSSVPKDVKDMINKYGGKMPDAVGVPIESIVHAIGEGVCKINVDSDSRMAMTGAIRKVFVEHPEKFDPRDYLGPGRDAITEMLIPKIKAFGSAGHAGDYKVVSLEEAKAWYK
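Giardia FBPA (40 nM reagent) was preincubated 10 min at RT with compound (up to 57.5 uM final), then substrate plus GAPDH/TPI/NAD/arsenate coupling system with diaphorase/resazurin was added; resorufin fluorescence (525/598 nm) was read after 20 min.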
TbPYK inhibitor: qHTS of Trypanosoma Brucei Inhibitors | AID 624173, 2012 | Potency, µM (titrated, usually from 76.8 µM), actives largely listed as inhibitors | TbPYK enzyme, Kinase-Glo Plus ATP luminescence, 45 min | actives 0.12% (n = 410,000) | pyruvate kinase (Trypanosoma brucei), Q57TT1; further: nearly all actives have a fitted effect of over 50% in size
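T. brucei PYK with substrate was exposed to pin-transferred compounds across a concentration series, then started with 130 uM ADP (final). After 45 min at room temperature, Kinase-Glo Plus luminescence was read, normalized and curve-fitted.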
HCMV inh: qHTS Assay for inhibitors of the human cytomegalovirus (HCMV); actives 4.5% (n = 410,000); activity change, negative = inhibition, % at 57.5 µM; HFF cells, HCMV-luciferase reporter, 72 h; stronger effect = lower value; in the data active means activity change below about -60%; inconclusive means no clear call, values can overlap the other calls; inactive means above about -39%
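Two-dose cell screen: HFF monolayers treated with compounds and infected with luciferase-expressing HCMV at 1 PFU/cell, 72 h at 37C, then lysed for luciferase measurement.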
A number is an active result; n = inactive; u = inconclusive; x = no result given; + = active, no number; ! = a repeat was not active; [ ] = dose if it differs, or a comment. Unless noted, the call rests on the fitted dose curve; in most records, active means well fitted curve in the direction sought with a large enough effect; inconclusive means small, poorly fitted or top-dose-only effect, or another doubt; inactive means no such curve, though single readings can be large; an effect the other way counts as inactive or inconclusive.

SMILES	FMDV antiviral	RE007 growth inh	Sm TGR block	FBPA Giardia inh	TbPYK inhibitor	HCMV inh
COc1ccc(N2CC(NC(=O)c3ccc(Br)o3)CC2=O)cc1 (centres undefined)	n	x	n	x	n	n
CCc1ccc(-c2csc(-c3cc4cc(Br)ccc4oc3=O)n2)cc1	n	x	n	x	n	n
CC(=O)NC(CC(C)C)C(=O)NC(Cc1ccccc1)C(N)=O (centres undefined)	n	n	n	n	n	x
O=C(O)c1cc(-c2ccc3ccccc3n2)nc2ccccc12	u	n	n	u	n	n
Cn1c(O)c(C2=NN(C(=O)CCl)C(c3ccccc3)C2)c(=O)n(C)c1=O (centres undefined)	n	n	12.6µM	u	n	n
Cn1c(=O)n(Cc2ccccc2Cl)c(=O)c2c1[nH]c(=S)n2C	n	n	n	n	7.9µM	n
CCOc1cc(/C=C2\C(=O)N(Cc3ccc(C)cc3)C(C)=C2C(=O)OC)ccc1O	35.5µM	n	22.4µM	n	n	n
CC[C@H](C)[C@@H]1NC(=O)[C@@H](CC(C)C)NC(=O)[C@H](C(C)C)NC(=O)[C@H]2CSSC[C@H](NC1=O)C(=O)N2	6.3µM	n	x	x	n	-106
Cc1ccc(O)c(C(=O)c2cnc3c(c2)COc2ccccc2-3)c1	n	n	n	n	n	-65.8
CNC(=O)c1cc2ccccc2o1	n	n	n	n	n	n
O=C1c2oc3ccc(Cl)cc3c(=O)c2C(c2ccccn2)N1CCCN1CCOCC1 (centres undefined)	n	n	13µM	n	n	n
COc1ccc(NC(=O)/C=C\C(=O)N(c2ccc(C(C)C)cc2)C(C(=O)NCc2ccco2)c2ccc(C)cc2)cc1 (centres undefined)	n	x	56.2µM	x	n	n
CCn1nc(C)cc1C(=O)NCC1Cc2cccc(-c3cccnc3)c2O1 (centres undefined)	n	x	x	x	x	x
Cc1ccc2[nH]c(=O)c(CN(CCCN3CCOCC3)C(=O)NC3CCCCC3)cc2c1	n	n	100µM	n	n	n
COc1ccc(CCN2CCC(CN3C(=S)NC[C@@H]3Cc3ccccc3)CC2)cc1OC	x	x	x	x	x	n
COc1cc(/C=N/NC(=O)CCOc2ccccc2C)cc(Br)c1O	n	n	n	n	n	n
O=C(CSc1ncc(-c2ccccc2)[nH]1)Nc1cccc(Br)c1	n	x	n	x	n	-66
COc1c2ccccc2nn1-c1ccc(I)cc1	x	x	x	x	x	n
CCOC(=O)N/N=C1/C[C@@H](O)[C@@H](O)[C@@H]2[C@@H]3C(=O)N(Cc4ccc5c(c4)OCO5)C(=O)[C@H]3CC[C@H]12	x	x	x	n[12.9 µM]	x	x
O=C(Cc1ccc(F)cc1)OCC(=O)c1cc2ccccc2o1	n	n	n	n	n	n
COCCN1C(=O)N(c2cccc(OC)c2)C(=O)C1CC(=O)Nc1ccccc1 (centres undefined)	n	x	n	x	n	n
Cc1cc(C)nc(N/N=C/C2=C(N3CCOCC3)C(=C\c3ccc(Cl)cc3)/CC2)n1	n	n	32µM	n	n	n
Cc1ccccc1NC1=C(Cl)C(=O)OC1NC(=O)c1ccccc1 (centres undefined)	x	n	n	n	n	-82.3
O=C(CSc1oc(-c2ccco2)nc1S(=O)(=O)c1ccc(Br)cc1)c1ccccc1	n	x	n	x	n	n
CCCC(=O)Nc1nnc(SCc2cc(=O)n3ccccc3n2)s1	n	x	n	x	n	n
SMILES	FMDV antiviral	RE007 growth inh	Sm TGR block	FBPA Giardia inh	TbPYK inhibitor	HCMV inh
CCC(=O)C1=C(c2ccc(OC)c(OC)c2)N(C(=O)CC)n2c(nnc2-c2ccc(C)cc2)S1	n	x	n	x	n	n
COc1ccc(-c2csc(N3CCN(S(=O)(=O)c4ccc5c(c4)NC(=O)CO5)CC3)n2)cc1	u	n	n	x	n	-87.7
CC(=O)N1CCc2c(sc(NC(=O)C3CCN(S(=O)(=O)c4cccs4)CC3)c2C(N)=O)C1	n	n	n	x	n	n
COc1cc2nc(N3CCCC(O)C3)c(CNCc3ccccc3C(F)(F)F)cc2c(OC)c1OC (centres undefined)	n	x	x	x	x	x
O=C(CSc1cccc(C(F)(F)F)c1)NCc1ccccc1	n	n	n	n	n	-73.4
COC(=O)c1ccc(C(c2c(N)n(Cc3ccccc3)c(=O)n(C)c2=O)N2CCOCC2)cc1 (centres undefined)	n	n	22.4µM	n	n	n
CCOc1ccc(-c2nc(Cn3c(=O)cc(-c4ccccc4)c4c(C)nn(C)c43)c(C)o2)cc1OC	n	x	n	x	n	n
Cc1noc(C)c1COc1ccccc1C(=O)N1CCN(S(=O)(=O)c2ccccc2Br)CC1	u	n	x	x	n	-86
O=c1sc2ccccc2c(N2CCOCC2)c1[N+](=O)[O-]	n	n	40µM	n	n	n
C=CCc1cccc(/C=N/NC(=O)CNc2ccccc2)c1O	n	n	n	n	n	-99.4
COc1ccc(N2CCN(C(=O)c3cc4c(-c5ccccc5F)nn(C)c4s3)CC2)cc1	n	x	n	x	n	n
O=C1c2ccccc2C(=O)N1OS(=O)(=O)c1ccccc1	x	x	1.3µM	n	x	x
Cn1c(=O)n(CCc2ccccc2)c(=O)c2c1nc1n2CCN1c1ccc(Cl)cc1	n	x	n	x	n	n
O=C(Nc1c(C(=O)c2ccccc2)oc2ccccc12)c1cc(-c2ccccc2O)n[nH]1	n	n	n	n	n	n
COCCCNC(=O)CN1C(=O)c2cccnc2Sc2ccccc21	n	x	n	x	n	n
N#Cc1c(/N=C/c2c(O)n(Cc3ccco3)c(=O)[nH]c2=O)sc2c1CCCC2	n	n	89µM	u	u	n
CCOC(=O)N1CCc2c(sc(NCc3ccc(N(CC)CC)cc3)c2C(=O)Nc2cc(OC)ccc2OC)C1	n	x	n	x	u	n
CCN(CC)S(=O)(=O)c1ccc(OC)c(NC(=O)c2ccc(N3CCCC3=O)cc2)c1	n	n	n	x	n	n
O=Cc1cc([N+](=O)[O-])ccc1N1CCN(Cc2ccc3c(c2)OCO3)CC1	n	n	n	n	n	-102
O=C(Cc1ccc(F)cc1)Nc1nnc2n1CCS2	n	x	n	x	n	n
CCc1ccc(CNC(=O)C2CCCN(c3nn4cc(-c5ccc(F)cc5)nc4s3)C2)cc1 (centres undefined)	u	x	n	x	n[15.4 µM]	+
COc1ccc(C2C(C#N)=C(N)Oc3c2sc2nc(C)cc(C)c32)cc1 (centres undefined)	39.8µM	n	n	n	n	-68.1
CC1=CC(=O)C(Sc2ccc(C)cc2)=CC1=O	u	22.4µM	x	x	7.08µM	n
CCC(=O)Nc1cc(NC(=O)CSc2ncc(-c3ccc(F)cc3)n2Cc2ccco2)ccc1C	n	n	44.7µM	n	n	n
Oc1ccc2c(c1)OCC1(O)Cc3cc(O)c(O)cc3C21 (centres undefined)	n	n	x	18µM	11µM	n
O=C(Cc1cccs1)N1CCCC(c2nc3c(nnn3Cc3cccc(Cl)c3)c(=O)[nH]2)C1 (centres undefined)	u	n	n	n	n	n
COc1cc(OC)c2c(-c3cccc(-c4ccc(C(C)=O)cc4)c3)cc(=O)oc2c1	n	n	x	n	n	x
